# CYP2C19 act = human CYP2C19 activators, primary screen, biochemical, luminescence. Cytochrome P450 2C19 (Homo sapiens), P33261. recombinant CYP2C19, luciferin-H EGE luminescence; hits give high values; 0 = fully inhibited enzyme, 1 = untreated enzyme. activation factor at 5 µM. 96,000 tested, under 10 active;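 active means activation factor of at least 2 at 5 µM in the primary screen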;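 further: 0 = wells with 2.5 mM tranylcypromine and 1 = vehicle-only wells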
# Target sequence (P33261 whole entry, looked up): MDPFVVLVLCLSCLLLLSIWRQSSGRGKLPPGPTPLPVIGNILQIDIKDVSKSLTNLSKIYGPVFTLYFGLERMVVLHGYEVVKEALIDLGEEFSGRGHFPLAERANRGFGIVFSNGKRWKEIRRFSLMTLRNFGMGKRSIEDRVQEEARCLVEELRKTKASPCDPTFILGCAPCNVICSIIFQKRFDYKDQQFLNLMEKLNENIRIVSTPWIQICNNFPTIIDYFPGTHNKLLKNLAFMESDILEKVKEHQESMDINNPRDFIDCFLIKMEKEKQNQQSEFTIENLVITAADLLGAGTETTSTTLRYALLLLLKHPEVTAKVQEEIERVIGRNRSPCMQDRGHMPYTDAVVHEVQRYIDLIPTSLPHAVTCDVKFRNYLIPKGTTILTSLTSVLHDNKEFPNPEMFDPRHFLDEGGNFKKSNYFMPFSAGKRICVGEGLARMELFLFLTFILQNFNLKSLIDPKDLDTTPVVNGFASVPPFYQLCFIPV
# CYP2C9 activ = human CYP2C9 activators, primary screen, biochemical, luminescence. recombinant CYP2C9, luciferin-H conversion; hits give high values; factor 1 = untreated enzyme, 0 = blocked. activation factor at 5 µM. Cytochrome P450 2C9 (Homo sapiens), P11712. actives 1.4% (n = 96,000);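 active means activation factor of 2 or more for CYP2C9 at a 5 µM dose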;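 further: 0 = sulfaphenazole-blocked wells and 1 = vehicle-only wells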
# Cav3 T inh = Cav3.2 calcium influx blockers – cell-based, Fluo-4 calcium fluorescence, FDSS, MLSMR library, primary screen | B-score at 10 µM | actives 4% (n = 100,000) | Cav3.2-expressing cells; hits give low values | Voltage-dependent T-type calcium channel subunit alpha-1H (Homo sapiens), O95180;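 active means single-dose well whose peak fluorescence ratio is a statistical outlier from its plate by either plate-standardised score or position-corrected B-score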
# CYP2C9 inh = blockers of cytochrome P450 2C9 activity – biochemical, luminescence, ADME assay, primary screen; inhibition, % at 5 µM; AID 777, 2007; CYP2C9 Supersomes, luciferin-H conversion; actives 20% (n = 96,000);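 active means blocking of liver enzyme CYP2C9 beyond about 50% at 5 µM, limit read from the data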
# CYP2C19 inhib = blockers of cytochrome P450 2C19 activity – biochemical, luminescence, ADME assay, primary screen. P33261. CYP2C19 Supersomes, luciferin-H EGE luminescence, 30 min. inhibition, % at 5 µM. actives 21% (n = 96,000). AID 778, 2007;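 active means CYP2C19 inhibition above a set limit at 5 µM in the primary screen, cut at about 50% in these data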;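 further: plate controls were negative control wells for no effect and 2.5 mM tranylcypromine positive control for full effect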
# An asterisk follows results filed as active; / = not tested or not shown. Only some compounds are listed: those with a hit (about 27% of all), similar ones and a draw of the others.
SMILES,CYP2C19 act,CYP2C9 activ,Cav3 T inh,CYP2C9 inh,CYP2C19 inhib
Cc1cccc(-c2noc(CN(C(=O)c3ccc(Br)o3)C(C)C)n2)c1,0.5,0.4,-4.71*,56.1*,45.5
COc1cc2[nH]c(=O)n(CCCCCC(=O)N3CC=C(c4ccccc4)CC3)c(=O)c2cc1OC,0.2,0.4,-2.7,60.6*,82.8*
Cc1noc(C)c1COC(=O)c1cc(F)c(F)cc1Cl,0.2,0.4,-0.0341,55.0*,76.8*
N#Cc1c2n(c3c(=O)n(Cc4ccccc4Cl)cnc13)CCCC2,0,0.1,0.983,91.7*,99.2*
O=C(CSc1ccc(Cl)cc1)OCc1nnc(-c2ccccc2)o1,1,0.9,-0.0559,12.4,2.8
CCCCCOC(=O)c1ccc(NC(=O)c2ccco2)cc1,0.2,0.1,/,93.6*,79.5*
O=C(CCS(=O)(=O)c1cccs1)N1CCN(c2ccc(F)cc2)CC1,0.3,0.8,1.57,17.7,72.3*
O=C(Cn1nc(-c2ccccc2)ccc1=O)NCCN1CCN(c2cccc(Cl)c2)CC1,0.5,0.7,-2.96,30.3,48.0
Cc1ccc2occ(C3N[C@H](C(=O)O)CS3)c(=O)c2c1 (stereo not given in full),0.9,0.8,-0.843,20.3,7.1
COc1ccc(Nc2nc(C)cc(-c3cc(-c4ccccc4)on3)n2)cc1,/,/,0.691,/,/
CC1=C(C#N)C(Nc2ccc(Cl)cn2)(C(F)(F)F)C(=O)N1 (stereo not given),0.2,0.8,-1.21,20.8,82.9*
O=C(Oc1ccc2cccc(OC(=O)N3CCOCC3)c2c1)N1CCOCC1,1,0.9,0.791,12.9,1.4
Nc1nnc(CC(=O)N/N=C/c2cccc(OCCOc3ccccc3)c2)s1,1.1,1,0.129,0.0,-8.1
C/C(NCc1cccnc1)=C(\C#N)C(=O)NCc1ccccc1,0.2,0.8,0.578,23.3,81.9*
Nc1nc(CN2CCN(c3ccccn3)CC2)nc(Nc2ccc(Cl)cc2)n1,0.5,0.3,-2.7,68.5*,46.3
O=C(NC(Cc1ccccc1)c1ccc2c(c1)OCCCO2)c1ccccc1F (stereo not given),0.2,0.2,-2.84,82.9*,77.1*
CSc1nc(C)cc(-c2cc(C(=O)Nc3ccccc3)on2)n1,/,/,-1.4,/,/
COc1ccc(/C=N/NC(=O)c2cccc([N+](=O)[O-])c2)cc1OC(=O)c1ccc(C)cc1,0.6,0.5,-5.44*,53.8*,35.8
COC(=O)CC1Oc2ccc(C)cc2NC1=O (stereo not given),0.8,0.9,0.394,13.3,24.8
COc1cccc(C2c3c(oc4ccccc4c3=O)C(=O)N2c2ccccn2)c1 (stereo not given),0.9,0.8,0.277,24.6,11.1
Cn1nc(-c2ccccc2F)c2cc(C(=O)Nc3ccc4c(c3)OCCO4)sc21,0.6,0.2,-0.245,81.1*,42.2
CC1(C)Cc2c(sc(NC(=O)c3ccco3)c2C#N)C(C)(C)N1,1,1,0.141,-0.5,2.8
Cc1cccc2c1NC(C)CC2C (stereo not given),1,0.9,0.975,6.1,0.7
Nc1nc2ccc(Oc3ccccc3)cc2s1,0.3,0.3,-2.41,71.1*,67.5*
NC(=O)Cn1c(=O)n(Cc2ccco2)c(=O)c2c3c(sc21)CCCCC3,0.8,0.8,-0.826,18.2,20.8
SMILES,CYP2C19 act,CYP2C9 activ,Cav3 T inh,CYP2C9 inh,CYP2C19 inhib
O=C(c1cc2sccc2n1Cc1ccccc1)N1CCc2ccccc21,0.9,0.4,-1.61,63.1*,12.7
C=CCn1c(SCC(=O)c2ccc(CNC(C)=O)o2)nc2ccccc2c1=O,0.8,0.6,0.709,39.9,23.6
CCN(CC)C(=O)CCCOc1ccc(Cl)cc1Cl,0,0.8,-2.17,21.2,97.0*
Cc1ccc(C(=O)Oc2cccc(NC(=O)c3cccs3)c2)cc1S(=O)(=O)N1CCOCC1,0.5,0.4,0.868,58.2*,46.3
COC(=O)c1cn(CCOc2ccccc2OC)c2ccccc12,/,/,-3.51,/,/
COc1ccc(Br)cc1C1CC(=O)N2CN(Cc3ccccc3)CSC2=C1C#N (stereo not given),0.3,0.1,0.768,93.6*,70.4*
Clc1ccc(OCCn2ccnc2)c(Br)c1,0,0.1,0.156,94.9*,96.6*
CCCn1nc(C(=O)Nc2ccc(S(=O)(=O)Nc3nccs3)cc2)c2ccccc2c1=O,0.9,0.4,0.441,59.5*,5.2
COc1cc(NS(=O)(=O)c2ccc(NC(C)=O)cc2)ncn1,0.9,1,0.22,2.7,8.3
COc1cc(NC(=O)c2ccc(Br)o2)ccc1NC(=O)c1ccccc1Cl,0,0.2,-2.42,77.0*,98.3*
CCCCNC(=O)c1ccc2c(OCC)n(CCCC)nc2c1,0.9,1,-1.71,2.2,12.8
CC(=O)N1c2ccc3ccccc3c2C(C)CC12CCCCC2 (stereo not given),0,0.1,-1.02,94.3*,98.4*
Nc1ncc(Br)cc1S(=O)(=O)NCCC(=O)N1CCN(c2ncccn2)CC1,0.4,0.6,0.229,40.8,59.6*
CCOC(=O)CSc1nc(-c2ccncc2)ccc1C#N,0.9,0.7,2.09,30.1,10.8
c1ccc(-c2ccc(C3=Nn4c(Cn5nnc6ccccc65)nnc4SC3)cc2)cc1,1,0.8,0.29,15.6,-3.4
N#Cc1c(NCCN)nc(-c2ccco2)c2c1CCCC2,0.9,0.8,0.146,24.2,10.1
COc1ccc(NC(=O)C23CC4CC(C2)CC(n2cnc(Br)n2)(C4)C3)c(OC)c1,1,1.1,3.36*,-6.4,4.6
CCOc1ccccc1NC(=O)CSc1ccccc1,0.5,3.6*,-1.29,-256.6,51.0*
COc1ccc(OCC(=O)N2CCN(c3cccc(C(F)(F)F)c3)CC2)cc1,0.7,0.7,-6.94*,32.0,32.7
Cc1ccc(S(=O)(=O)CCC(=O)N2CCc3ccccc32)cc1,1,2.2*,/,-116.3,1.4
CCOC(=O)N1CCN(C(=O)CSc2nnc(-c3cccc(OC)c3)o2)CC1,0.6,0.5,0.751,54.5*,40.3
CCn1c2ccccc2c2cc(NC(=O)c3cc(OC)c(OC)c(OC)c3)ccc21,0.5,0.6,-0.428,36.1,49.3
CCCc1nc(NCc2ccco2)c(C#N)c2c1COC(C)(C)C2,0.9,0.7,-0.716,29.2,6.4
COc1ccc(C(=O)N2CC3(CC(c4cccc([N+](=O)[O-])c4)=NO3)C[C@H]2C(=O)NCC(N)=O)cc1 (stereo not given in full),0.9,0.9,0.201,14.2,10.9
Cc1cccc(NC(=O)CC2Nc3cccc4cccc(c34)NC2=O)c1 (stereo not given),0.6,0.7,-2.17,25.6,41.0
O=C(Oc1ccc(Br)cc1C(=S)N1CCCC1)c1ccccc1Cl,0.4,0.6,-1.1,35.4,57.3*
Cc1noc(C)c1COc1cccc(C(=O)Nc2ccc(C#N)cc2)c1,0.9,0.7,-1.06,25.7,5.0
CCc1c(C)sc2nc(C(C)C)nc(SCC(=O)N3CCc4ccccc4C3)c12,0.8,0,0.268,96.6*,21.0

# Screening data as filed in PubChem.
